# Legend:
# Test in all cases: DAPPL (digital affinity profiling via proximity ligation, sequencing); 10 mM Tris-HCl pH 7.5, 50 mM NaCl, 1 mM DTT, 4% glycerol, room temperature, 30 min; GST-TFs on glutathione beads, 16-mer random dsDNA library, 0.1% formaldehyde crosslink after washing; high values mean tight binding
# FEV = target: T1, FEV (Homo sapiens, UniProt Q99581 1-238); conditions: protein: recombinant; tags: N-terminal GST; dsDNA, one strand shown
# T1 sequence: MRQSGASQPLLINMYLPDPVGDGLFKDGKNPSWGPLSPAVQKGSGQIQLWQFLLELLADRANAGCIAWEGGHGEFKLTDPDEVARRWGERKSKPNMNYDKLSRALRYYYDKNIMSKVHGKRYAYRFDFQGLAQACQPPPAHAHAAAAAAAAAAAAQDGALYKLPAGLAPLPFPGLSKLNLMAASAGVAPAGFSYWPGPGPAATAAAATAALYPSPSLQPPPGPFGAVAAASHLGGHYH
# Method in brief: (§1)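 Human transcription factors carrying a GST fusion were produced in yeast, bound to glutathione beads, tagged with DNA barcodes and pooled together with a tag-only sample. Each pool was held with 200 nmole of a random double-stranded 16-mer DNA library in Tris/NaCl/DTT/glycerol buffer for 30 min at room temperature, then washed, crosslinked in 0.1% formaldehyde, proximity-ligated with BsaI/T4 ligase (1 h, 37 °C), PCR-amplified and sequenced on an Illumina NextSeq500. Binding signal is the read frequency of each hexamer for a given factor divided by its frequency in the tag-only sample.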
# ETV5 = ETV5 (Homo sapiens, UniProt P41161 1-510); conditions: protein: recombinant; tags: N-terminal GST; dsDNA, one strand shown
# Method in brief: as §1
# HSF1 = HSF1 (Homo sapiens, UniProt Q00613 1-529); conditions: protein: recombinant; tags: N-terminal GST; chain copies: 3; dsDNA, one strand shown
# Method in brief: as §1
# SPIC = target: T2, SPIC (Homo sapiens, UniProt Q8N5J4 1-248); conditions: protein: recombinant; tags: N-terminal GST; dsDNA, one strand shown
# T2 sequence: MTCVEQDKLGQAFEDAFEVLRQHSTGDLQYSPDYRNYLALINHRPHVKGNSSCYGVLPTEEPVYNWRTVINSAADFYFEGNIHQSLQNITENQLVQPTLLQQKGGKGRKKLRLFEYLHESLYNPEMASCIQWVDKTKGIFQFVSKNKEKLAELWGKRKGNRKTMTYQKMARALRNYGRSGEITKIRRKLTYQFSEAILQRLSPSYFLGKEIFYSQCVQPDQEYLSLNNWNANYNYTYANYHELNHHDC
# Method in brief: as §1
# ELF4 = ELF4 (Homo sapiens, UniProt Q99607 1-663); conditions: protein: recombinant; tags: N-terminal GST; dsDNA, one strand shown
# Method in brief: as §1
# ELK4 = target: T3, ELK4 (Homo sapiens, UniProt P28324-2 1-405); conditions: protein: recombinant; tags: N-terminal GST; dsDNA, one strand shown
# T3 sequence: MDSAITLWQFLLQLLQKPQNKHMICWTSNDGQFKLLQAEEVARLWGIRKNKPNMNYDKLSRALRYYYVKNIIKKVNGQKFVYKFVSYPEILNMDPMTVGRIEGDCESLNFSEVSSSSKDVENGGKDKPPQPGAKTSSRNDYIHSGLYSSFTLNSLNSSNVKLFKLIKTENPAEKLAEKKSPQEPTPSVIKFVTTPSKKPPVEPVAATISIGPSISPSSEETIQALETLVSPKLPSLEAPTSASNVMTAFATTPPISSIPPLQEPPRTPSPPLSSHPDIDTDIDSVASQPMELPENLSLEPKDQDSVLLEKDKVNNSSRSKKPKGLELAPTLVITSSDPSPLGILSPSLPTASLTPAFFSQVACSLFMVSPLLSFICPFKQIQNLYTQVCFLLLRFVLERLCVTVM
# Method in brief: as §1
# ETV2 = target: T4, ETV2 (Homo sapiens, UniProt O00321 1-342); conditions: protein: recombinant; tags: N-terminal GST; dsDNA, one strand shown
# T4 sequence: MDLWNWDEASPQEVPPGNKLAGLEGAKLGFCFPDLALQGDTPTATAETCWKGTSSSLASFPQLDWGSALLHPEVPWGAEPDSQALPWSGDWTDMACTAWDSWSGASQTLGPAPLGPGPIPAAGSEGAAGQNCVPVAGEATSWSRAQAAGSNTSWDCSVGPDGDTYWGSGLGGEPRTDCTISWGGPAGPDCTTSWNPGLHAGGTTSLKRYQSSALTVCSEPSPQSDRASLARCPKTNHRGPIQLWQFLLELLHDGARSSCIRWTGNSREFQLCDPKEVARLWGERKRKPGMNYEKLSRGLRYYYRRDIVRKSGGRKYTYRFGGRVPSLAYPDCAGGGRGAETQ
# Method in brief: as §1
# ELF3 = target: T5, ELF3 (Homo sapiens, UniProt P78545 1-371); conditions: protein: recombinant; tags: N-terminal GST; dsDNA, one strand shown
# T5 sequence: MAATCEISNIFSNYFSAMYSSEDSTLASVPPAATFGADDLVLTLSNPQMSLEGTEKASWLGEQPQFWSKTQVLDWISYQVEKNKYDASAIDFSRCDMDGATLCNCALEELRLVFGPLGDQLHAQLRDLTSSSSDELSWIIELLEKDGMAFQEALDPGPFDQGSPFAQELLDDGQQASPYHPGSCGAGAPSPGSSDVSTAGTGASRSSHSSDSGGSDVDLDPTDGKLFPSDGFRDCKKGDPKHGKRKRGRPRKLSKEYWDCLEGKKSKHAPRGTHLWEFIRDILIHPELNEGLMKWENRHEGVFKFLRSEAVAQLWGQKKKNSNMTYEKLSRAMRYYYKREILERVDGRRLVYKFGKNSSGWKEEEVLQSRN
# Method in brief: as §1
# CRX = CRX (Homo sapiens, UniProt O43186 1-299); conditions: protein: recombinant; tags: N-terminal GST; dsDNA, one strand shown
# Method in brief: as §1
# ETV1 = ETV1 (Homo sapiens, UniProt P50549 1-477); conditions: protein: recombinant; tags: N-terminal GST; dsDNA, one strand shown
# Method in brief: as §1
# ERF = target: T6, ERF (Homo sapiens, UniProt P50548 1-548); conditions: protein: recombinant; tags: N-terminal GST; dsDNA, one strand shown
# T6 sequence: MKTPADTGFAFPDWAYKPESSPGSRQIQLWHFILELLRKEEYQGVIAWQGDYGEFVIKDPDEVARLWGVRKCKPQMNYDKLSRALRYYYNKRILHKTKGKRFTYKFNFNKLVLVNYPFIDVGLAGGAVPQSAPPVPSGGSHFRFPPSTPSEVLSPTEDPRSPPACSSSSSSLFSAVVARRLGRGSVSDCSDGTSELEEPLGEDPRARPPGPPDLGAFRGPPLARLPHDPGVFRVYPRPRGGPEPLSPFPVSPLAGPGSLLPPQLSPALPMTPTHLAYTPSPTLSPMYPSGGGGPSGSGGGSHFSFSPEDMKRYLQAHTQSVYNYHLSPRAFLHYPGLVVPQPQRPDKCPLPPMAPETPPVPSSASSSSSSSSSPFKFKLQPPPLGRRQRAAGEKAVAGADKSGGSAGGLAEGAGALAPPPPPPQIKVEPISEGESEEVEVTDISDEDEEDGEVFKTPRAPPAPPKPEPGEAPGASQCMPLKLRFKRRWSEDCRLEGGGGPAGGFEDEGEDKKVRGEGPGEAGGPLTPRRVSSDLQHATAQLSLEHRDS
# Method in brief: as §1
# ETV3L = target: T7, ETV3L (Homo sapiens, UniProt Q6ZN32 1-361); conditions: protein: recombinant; tags: N-terminal GST; dsDNA, one strand shown
# T7 sequence: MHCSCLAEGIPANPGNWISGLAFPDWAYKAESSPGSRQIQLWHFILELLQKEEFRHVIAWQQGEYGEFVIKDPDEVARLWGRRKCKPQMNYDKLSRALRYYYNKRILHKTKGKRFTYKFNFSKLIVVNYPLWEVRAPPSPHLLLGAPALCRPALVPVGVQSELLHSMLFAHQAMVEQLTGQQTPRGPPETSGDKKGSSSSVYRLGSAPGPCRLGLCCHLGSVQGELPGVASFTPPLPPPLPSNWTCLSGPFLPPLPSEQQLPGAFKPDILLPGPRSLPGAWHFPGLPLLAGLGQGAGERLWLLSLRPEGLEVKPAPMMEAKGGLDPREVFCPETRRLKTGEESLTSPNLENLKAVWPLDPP
# Method in brief: as §1
# ETS2 = target: T8, ETS2 (Homo sapiens, UniProt P15036 1-469); conditions: protein: recombinant; tags: N-terminal GST; dsDNA, one strand shown
# T8 sequence: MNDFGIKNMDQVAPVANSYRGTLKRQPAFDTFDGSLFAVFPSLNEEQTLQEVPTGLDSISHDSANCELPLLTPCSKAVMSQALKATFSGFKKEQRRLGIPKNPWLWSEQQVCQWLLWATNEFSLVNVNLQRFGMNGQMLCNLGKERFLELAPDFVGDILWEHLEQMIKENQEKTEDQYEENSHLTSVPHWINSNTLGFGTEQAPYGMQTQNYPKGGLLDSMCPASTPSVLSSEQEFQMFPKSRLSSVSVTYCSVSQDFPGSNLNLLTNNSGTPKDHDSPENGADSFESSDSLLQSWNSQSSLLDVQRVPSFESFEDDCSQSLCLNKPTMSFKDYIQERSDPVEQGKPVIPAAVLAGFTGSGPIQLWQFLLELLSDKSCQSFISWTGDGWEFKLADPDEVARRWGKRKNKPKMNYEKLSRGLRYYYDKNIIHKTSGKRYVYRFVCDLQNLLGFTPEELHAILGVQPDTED
# Method in brief: as §1
# SPDEF = target: T9, SPDEF (Homo sapiens, UniProt O95238 1-335); conditions: protein: recombinant; tags: N-terminal GST; dsDNA, one strand shown
# T9 sequence: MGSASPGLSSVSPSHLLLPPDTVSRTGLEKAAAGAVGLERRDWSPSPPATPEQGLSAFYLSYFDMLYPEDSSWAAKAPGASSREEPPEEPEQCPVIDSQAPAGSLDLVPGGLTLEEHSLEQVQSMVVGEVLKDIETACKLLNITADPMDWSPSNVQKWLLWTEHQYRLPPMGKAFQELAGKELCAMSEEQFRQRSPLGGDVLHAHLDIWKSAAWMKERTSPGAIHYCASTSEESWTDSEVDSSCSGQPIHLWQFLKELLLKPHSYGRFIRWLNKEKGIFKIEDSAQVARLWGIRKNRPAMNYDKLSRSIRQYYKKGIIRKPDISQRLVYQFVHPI
# Method in brief: as §1
# ETV7 = target: T10, ETV7 (Homo sapiens, UniProt Q9Y603 1-341); conditions: protein: recombinant; tags: N-terminal GST; dsDNA, one strand shown
# T10 sequence: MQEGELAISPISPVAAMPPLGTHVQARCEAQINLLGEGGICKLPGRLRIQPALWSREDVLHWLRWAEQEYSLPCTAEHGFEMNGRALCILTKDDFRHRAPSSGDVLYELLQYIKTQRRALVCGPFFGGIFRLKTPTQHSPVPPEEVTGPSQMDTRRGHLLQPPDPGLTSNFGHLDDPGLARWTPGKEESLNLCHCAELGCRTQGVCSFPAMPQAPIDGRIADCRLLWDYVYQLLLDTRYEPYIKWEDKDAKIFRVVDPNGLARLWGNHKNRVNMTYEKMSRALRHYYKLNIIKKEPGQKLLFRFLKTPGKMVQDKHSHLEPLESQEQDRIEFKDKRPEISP
# Method in brief: as §1
# ELF5 = target: T11, ELF5 (Homo sapiens, UniProt Q9UKW6-2 1-255); conditions: protein: recombinant; tags: N-terminal GST; dsDNA, one strand shown
# T11 sequence: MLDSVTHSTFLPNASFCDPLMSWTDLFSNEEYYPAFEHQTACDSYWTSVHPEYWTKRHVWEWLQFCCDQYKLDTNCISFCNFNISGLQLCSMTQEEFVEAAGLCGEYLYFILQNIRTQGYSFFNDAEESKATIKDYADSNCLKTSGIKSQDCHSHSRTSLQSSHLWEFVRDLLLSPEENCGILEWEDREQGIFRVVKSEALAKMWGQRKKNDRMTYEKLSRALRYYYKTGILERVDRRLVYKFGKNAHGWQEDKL
# Method in brief: as §1
# ETV3 = target: T12, ETV3 (Homo sapiens, UniProt P41162-2 1-143); conditions: protein: recombinant; tags: N-terminal GST; dsDNA, one strand shown
# T12 sequence: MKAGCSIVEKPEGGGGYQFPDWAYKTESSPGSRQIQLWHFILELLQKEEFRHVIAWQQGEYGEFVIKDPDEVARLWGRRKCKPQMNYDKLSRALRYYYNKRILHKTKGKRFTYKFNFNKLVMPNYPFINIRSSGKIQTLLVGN
# Method in brief: as §1
# ETV6 = ETV6 (Homo sapiens, UniProt P41212 1-452); conditions: protein: recombinant; tags: N-terminal GST; dsDNA, one strand shown
# Method in brief: as §1
# Chain of ETV6 (P41212 whole entry): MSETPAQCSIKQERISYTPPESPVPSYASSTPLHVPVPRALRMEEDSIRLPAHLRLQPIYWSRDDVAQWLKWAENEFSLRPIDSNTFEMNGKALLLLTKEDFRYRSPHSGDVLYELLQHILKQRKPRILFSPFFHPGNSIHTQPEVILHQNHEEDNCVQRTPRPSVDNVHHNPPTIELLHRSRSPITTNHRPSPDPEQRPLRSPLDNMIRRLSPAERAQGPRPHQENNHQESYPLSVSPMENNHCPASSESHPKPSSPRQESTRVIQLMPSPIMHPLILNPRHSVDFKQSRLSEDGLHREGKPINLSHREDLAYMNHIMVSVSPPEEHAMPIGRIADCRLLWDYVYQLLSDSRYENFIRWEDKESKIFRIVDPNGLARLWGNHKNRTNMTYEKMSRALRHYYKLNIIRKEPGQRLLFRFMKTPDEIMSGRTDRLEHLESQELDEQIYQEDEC
# Chain of ETV1 (P50549 whole entry): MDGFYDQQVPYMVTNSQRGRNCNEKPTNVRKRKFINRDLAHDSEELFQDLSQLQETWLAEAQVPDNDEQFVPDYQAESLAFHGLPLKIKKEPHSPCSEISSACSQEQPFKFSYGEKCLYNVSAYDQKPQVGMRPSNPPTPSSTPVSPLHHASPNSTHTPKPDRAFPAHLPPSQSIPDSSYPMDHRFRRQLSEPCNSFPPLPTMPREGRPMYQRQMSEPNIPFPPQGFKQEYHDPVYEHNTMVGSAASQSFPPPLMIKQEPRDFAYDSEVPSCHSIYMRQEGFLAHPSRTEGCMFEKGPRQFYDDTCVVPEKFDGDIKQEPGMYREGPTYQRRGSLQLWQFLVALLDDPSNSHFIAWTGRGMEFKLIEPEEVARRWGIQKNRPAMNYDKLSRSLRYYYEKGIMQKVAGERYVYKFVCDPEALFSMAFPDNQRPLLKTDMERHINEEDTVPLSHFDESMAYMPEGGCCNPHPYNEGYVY
# Chain of ETV5 (P41161 whole entry): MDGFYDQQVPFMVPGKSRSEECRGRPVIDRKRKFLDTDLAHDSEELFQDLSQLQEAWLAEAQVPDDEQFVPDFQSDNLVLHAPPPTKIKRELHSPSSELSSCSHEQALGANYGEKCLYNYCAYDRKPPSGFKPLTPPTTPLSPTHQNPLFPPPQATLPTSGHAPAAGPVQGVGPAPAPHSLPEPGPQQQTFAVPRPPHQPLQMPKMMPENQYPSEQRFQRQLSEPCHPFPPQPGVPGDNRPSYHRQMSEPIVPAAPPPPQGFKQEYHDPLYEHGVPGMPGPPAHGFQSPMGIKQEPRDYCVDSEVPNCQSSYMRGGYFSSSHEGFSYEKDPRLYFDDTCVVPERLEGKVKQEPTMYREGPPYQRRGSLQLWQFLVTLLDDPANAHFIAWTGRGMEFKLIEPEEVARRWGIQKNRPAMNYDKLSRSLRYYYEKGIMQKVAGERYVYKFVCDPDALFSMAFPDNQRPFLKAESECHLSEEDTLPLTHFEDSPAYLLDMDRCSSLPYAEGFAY
# Chain of ELF4 (Q99607 whole entry): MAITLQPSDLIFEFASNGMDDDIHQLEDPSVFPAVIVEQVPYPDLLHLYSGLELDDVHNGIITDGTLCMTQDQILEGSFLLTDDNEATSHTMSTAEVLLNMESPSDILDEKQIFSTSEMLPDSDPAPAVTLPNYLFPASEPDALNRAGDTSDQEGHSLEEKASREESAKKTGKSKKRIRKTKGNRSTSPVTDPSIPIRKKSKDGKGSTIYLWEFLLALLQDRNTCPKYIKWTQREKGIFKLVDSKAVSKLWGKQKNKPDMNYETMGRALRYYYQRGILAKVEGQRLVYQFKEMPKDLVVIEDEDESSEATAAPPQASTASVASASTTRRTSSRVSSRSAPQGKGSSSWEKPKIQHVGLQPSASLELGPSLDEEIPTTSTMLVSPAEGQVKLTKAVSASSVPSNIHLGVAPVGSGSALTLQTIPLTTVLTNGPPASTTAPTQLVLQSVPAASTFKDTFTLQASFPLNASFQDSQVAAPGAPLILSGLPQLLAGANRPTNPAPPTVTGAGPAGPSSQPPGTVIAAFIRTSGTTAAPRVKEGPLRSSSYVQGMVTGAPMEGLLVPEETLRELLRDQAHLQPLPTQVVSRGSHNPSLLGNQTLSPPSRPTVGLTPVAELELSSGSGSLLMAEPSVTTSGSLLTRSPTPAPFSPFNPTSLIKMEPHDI
# Chain of HSF1 (Q00613 whole entry): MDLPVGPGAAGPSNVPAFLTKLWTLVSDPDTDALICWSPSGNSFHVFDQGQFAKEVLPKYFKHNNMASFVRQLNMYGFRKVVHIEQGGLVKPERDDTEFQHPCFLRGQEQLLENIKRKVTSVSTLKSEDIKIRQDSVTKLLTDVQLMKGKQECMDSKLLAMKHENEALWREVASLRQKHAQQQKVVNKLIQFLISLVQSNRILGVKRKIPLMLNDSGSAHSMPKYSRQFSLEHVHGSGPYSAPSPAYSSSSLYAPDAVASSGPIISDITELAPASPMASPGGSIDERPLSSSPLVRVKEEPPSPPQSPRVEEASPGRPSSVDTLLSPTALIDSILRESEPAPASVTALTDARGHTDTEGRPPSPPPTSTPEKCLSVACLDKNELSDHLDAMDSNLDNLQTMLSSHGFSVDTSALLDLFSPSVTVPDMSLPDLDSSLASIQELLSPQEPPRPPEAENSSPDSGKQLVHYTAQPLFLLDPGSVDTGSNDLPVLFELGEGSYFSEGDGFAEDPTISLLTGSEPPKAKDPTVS
# Chain of CRX (O43186 whole entry): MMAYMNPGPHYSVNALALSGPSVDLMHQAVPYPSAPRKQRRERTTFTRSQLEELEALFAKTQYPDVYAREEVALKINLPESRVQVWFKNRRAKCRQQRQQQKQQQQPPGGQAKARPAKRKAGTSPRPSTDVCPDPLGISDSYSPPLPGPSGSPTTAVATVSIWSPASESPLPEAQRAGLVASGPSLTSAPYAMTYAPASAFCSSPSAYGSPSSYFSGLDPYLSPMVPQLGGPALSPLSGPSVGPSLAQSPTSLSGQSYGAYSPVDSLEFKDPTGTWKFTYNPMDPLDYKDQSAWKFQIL
sequence,measurement,setting,value
TCTCAC,binding signal,FEV,"1.47 fold enrichment (6-mer frequency, TF over GST control)"
same,binding signal,ETV5,"1.34 fold enrichment (6-mer frequency, TF over GST control)"
same,binding signal,HSF1,"1.3 fold enrichment (6-mer frequency, TF over GST control)"
same,binding signal,SPIC,"1.55 fold enrichment (6-mer frequency, TF over GST control)"
same,binding signal,ELF4,"1.37 fold enrichment (6-mer frequency, TF over GST control)"
same,binding signal,ELK4,"1.35 fold enrichment (6-mer frequency, TF over GST control)"
same,binding signal,ETV2,"1.18 fold enrichment (6-mer frequency, TF over GST control)"
same,binding signal,ELF3,"1.42 fold enrichment (6-mer frequency, TF over GST control)"
same,binding signal,CRX,"1.33 fold enrichment (6-mer frequency, TF over GST control)"
same,binding signal,ETV1,"1.3 fold enrichment (6-mer frequency, TF over GST control)"
same,binding signal,ERF,"1.44 fold enrichment (6-mer frequency, TF over GST control)"
same,binding signal,ETV3L,"1.33 fold enrichment (6-mer frequency, TF over GST control)"
same,binding signal,ETS2,"1.35 fold enrichment (6-mer frequency, TF over GST control)"
same,binding signal,SPDEF,"1.23 fold enrichment (6-mer frequency, TF over GST control)"
same,binding signal,ETV7,"1.24 fold enrichment (6-mer frequency, TF over GST control)"
same,binding signal,ELF5,"1.37 fold enrichment (6-mer frequency, TF over GST control)"
same,binding signal,ETV3,"1.34 fold enrichment (6-mer frequency, TF over GST control)"
same,binding signal,ETV6,"1.32 fold enrichment (6-mer frequency, TF over GST control)"

# — PMC7862700, “An all-to-all approach to the identification of sequence-specific readers for epigenetic DNA modifications on cytosine”
